Here are results for 3 compounds from PubChem BioAssay (NCI).

SMILES strings stand for the structures. The panel holds about 83,000 compounds, 20% with a hit somewhere; the sample as a whole holds those more often.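 Each cell line was grown in a 96-well plate and treated with one concentration of compound for 48 hours. Values below 10 were considered active.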 Activity calls are given as the source filed them.

Among the test systems are HOP-62 NSCLC; NCI-H460 lung; A549/ATCC NSCLC; 786-0 renal; DU-145 prostate; MALME-3M melanoma; RXF 393 renal; UACC-257 melanoma; M14 melanoma; SNB-19 CNS; SK-MEL-2 melanoma; UO-31 renal; A498 renal; HL-60(TB) leukemia; RPMI-8226 leukemia; OVCAR-5 ovarian; OVCAR-4 ovarian; T-47D breast; HCC-2998 colon; SF-295 CNS.
Holding throughout (experiment): NCI-60 one-dose screen, 48 h (100 = growth as untreated, 0 = no growth, -100 = all killed)
Common to all, as to details: 10 µM unless noted

As for `Nc1nc(N)c(-c2ccc(Cl)c(Cl)c2)c(/C=C/c2ccc(S(=O)(=O)F)cc2)n1`, the growth in the experiment on HOP-62 NSCLC was 91.3% (inactive); in the experiment on NCI-H460 lung, 77% (inactive); with A549/ATCC NSCLC, 81.3% (inactive); with 786-0 renal, 76.9% (inactive); in the experiment on DU-145 prostate it was 96.7% (inactive); in the experiment with MALME-3M melanoma it was 86.9% (inactive). The growth was 90.6% (inactive) in the experiment with RXF 393 renal; 76.3% (inactive) in the experiment on UACC-257 melanoma; 89.4% (inactive) in the experiment on M14 melanoma; 102% (inactive) in the experiment with SNB-19 CNS; 86.3% (inactive) in the experiment on SK-MEL-2 melanoma; 74.7% (inactive) in the experiment with UO-31 renal. In addition, the growth with A498 renal is 87.7% (inactive); in the experiment with HL-60(TB) leukemia, 91.9% (inactive); with RPMI-8226 leukemia it was 93.1% (inactive); with OVCAR-5 ovarian, 80.8% (inactive); with OVCAR-4 ovarian, 100% (inactive); in the experiment on T-47D breast, 96.1% (inactive). Besides, in the experiment on HCC-2998 colon, the growth is 111% (inactive).

`CCC(CO)NC1CCCCC1` (stereo not drawn): the growth was 88.7% (inactive) in the experiment on HOP-62 NSCLC; 100% (inactive) in the experiment with NCI-H460 lung; 93.8% (inactive) in the experiment with A549/ATCC NSCLC; 76% (inactive) in the experiment with 786-0 renal; 91.1% (inactive) with DU-145 prostate; 86.1% (inactive) with MALME-3M melanoma. Further, the growth in the experiment with RXF 393 renal is 45% (inactive); in the experiment on SF-295 CNS it was 113% (inactive); in the experiment with UACC-257 melanoma, 89.9% (inactive); in the experiment with M14 melanoma it was 84.6% (inactive); in the experiment with SNB-19 CNS it was 88.3% (inactive); in the experiment on SK-MEL-2 melanoma, 81.2% (inactive). Besides, the growth was 66% (inactive) in the experiment on UO-31 renal; 71.6% (inactive) in the experiment on A498 renal; 60.9% (inactive) with HL-60(TB) leukemia; 97.6% (inactive) in the experiment with RPMI-8226 leukemia; 92.4% (inactive) in the experiment with OVCAR-5 ovarian; 89% (inactive) in the experiment on OVCAR-4 ovarian. Besides, the growth with HCC-2998 colon was 86.4% (inactive).

Turning to `CC(C)(O)/C=C/C(=O)[C@](C)(O)[C@H]1[C@H](O)C[C@@]2(C)[C@@H]3CC=C4[C@@H](C=C(O)C(=O)C4(C)C)[C@]3(C)C(=O)C[C@]12C`, the growth with HOP-62 NSCLC was -64.2% (active); in the experiment with NCI-H460 lung it was -20.8% (active); in the experiment with A549/ATCC NSCLC, 0.767% (active); with 786-0 renal it was -96.2% (active); in the experiment on DU-145 prostate it was -40.2% (active); with MALME-3M melanoma, -66.5% (active). Moreover, the growth with RXF 393 renal was 0.503% (active); in the experiment with SF-295 CNS, -43.2% (active); with UACC-257 melanoma it was 0.414% (active); with M14 melanoma, -75.3% (active); in the experiment on SNB-19 CNS, -53.1% (active); in the experiment on SK-MEL-2 melanoma, -43.6% (active). Also, the growth with UO-31 renal is -54.6% (active); in the experiment with A498 renal it was -79.8% (active); in the experiment on HL-60(TB) leukemia it was -38.9% (active); with RPMI-8226 leukemia it was -53.8% (active); with OVCAR-5 ovarian, -3.44% (active); in the experiment with OVCAR-4 ovarian, -45.9% (active). For the same compound, the growth in the experiment with T-47D breast was -15.3% (active); with HCC-2998 colon it was -99% (active).
